From PubChem BioAssay AID1159580 (chemical genetic matrix, 2015)
Where “and” joins values, the source holds several entries; their conditions need not be identical. Identical values can stand only once. Among all 5,500 compounds or so, about 2,000 (36%) were called active. About 18% were inconclusive and are not listed. Cut-off read from the data, not from the text of the source: active = normalized growth mostly below about 0.91 (no sharp cut-off); inconclusive = no clear call, values can overlap the other calls; inactive = mostly above about 0.92. Some of the results follow.

Assay: chemical genetic growth profiling, strain panel (AID 1159580);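 note: tested at 20 µM; growth read once vehicle control cultures reached saturation at 30 °C; 1 = growth at the plate median or of vehicle wells; lower values mean less growth of the strain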
Conditions: growth OD
[1] = S. cerevisiae deletion strains, locus YAL013W, strain DEP1, stronger effect = lower value
[2] = S. cerevisiae deletion strains, locus YAL040C, strain CLN3, stronger effect = lower value
[3] = S. cerevisiae deletion strains, locus YCL061C, strain MRC1 (second series), stronger effect = lower value
[4] = S. cerevisiae deletion strains, locus YDR363W, strain ESC2, stronger effect = lower value
[5] = S. cerevisiae deletion strains, locus YER002W, strain NOP16, stronger effect = lower value
[6] = S. cerevisiae deletion strains, locus YGR078C, strain PAC10, stronger effect = lower value
[7] = S. cerevisiae deletion strains, locus YGR229C, strain SMI1, stronger effect = lower value
[8] = S. cerevisiae deletion strains, locus YJR075W, strain HOC1, stronger effect = lower value
[9] = S. cerevisiae deletion strains, locus YMR307W, strain GAS1, stronger effect = lower value
[10] = S. cerevisiae deletion strains, locus YNL153C, strain GIM3, stronger effect = lower value
[11] = S. cerevisiae deletion strains, locus YNL175C, strain NOP13, stronger effect = lower value
[12] = S. cerevisiae deletion strains, locus YNL197C, strain WHI3, stronger effect = lower value
[13] = S. cerevisiae deletion strains, locus YNL224C, strain SQS1, stronger effect = lower value
[14] = S. cerevisiae deletion strains, locus YOR083W, strain WHI5 (second series), stronger effect = lower value
[15] = S. cerevisiae deletion strains, locus YPL055C, strain LGE1, stronger effect = lower value
[16] = S. cerevisiae deletion strains, locus YPL241C, strain CIN2, stronger effect = lower value
[17] = S. cerevisiae deletion strains, locus YBR229C, strain ROT2, stronger effect = lower value
[18] = S. cerevisiae deletion strains, locus YDL101C, strain DUN1, stronger effect = lower value
[19] = S. cerevisiae deletion strains, locus YDR150W, strain NUM1, stronger effect = lower value
[20] = S. cerevisiae deletion strains, locus YEL061C, strain CIN8, stronger effect = lower value
[21] = S. cerevisiae deletion strains, locus YHR030C, strain SLT2, stronger effect = lower value
[22] = S. cerevisiae deletion strains, locus YJR043C, strain POL32, stronger effect = lower value
[23] = S. cerevisiae deletion strains, locus YKL190W, strain CNB1, stronger effect = lower value
[24] = S. cerevisiae deletion strains, locus YLR039C, strain RIC1, stronger effect = lower value
[25] = S. cerevisiae deletion strains, locus YLR262C, strain YPT6, stronger effect = lower value
[26] = S. cerevisiae deletion strains, locus YMR263W, strain SAP30, stronger effect = lower value
[27] = S. cerevisiae deletion strains, locus YNL322C, strain KRE1, stronger effect = lower value
[28] = S. cerevisiae deletion strains, locus YOL006C, strain TOP1, stronger effect = lower value
[29] = S. cerevisiae deletion strains, locus YHR079C, strain IRE1, stronger effect = lower value
[30] = S. cerevisiae deletion strains, locus YJL095W, strain BCK1, stronger effect = lower value
[31] = S. cerevisiae deletion strains, locus YJR066W, strain TOR1, stronger effect = lower value
[32] = S. cerevisiae deletion strains, locus YLR113W, strain HOG1, stronger effect = lower value
[33] = S. cerevisiae deletion strains, locus YNL183C, strain NPR1, stronger effect = lower value
[34] = S. cerevisiae deletion strains, locus YOR231W, strain MKK1, stronger effect = lower value
[35] = S. cerevisiae deletion strains, locus YPL256C, strain CLN2, stronger effect = lower value

Measured: normalized growth

N[C@@H](Cc1ccc(O)c(I)c1)C(=O)O
inactive: [1] 0.997 | [2] 0.991 | [3] 1 | [4] 1.01 | [5] 1.02 | [6] 1.01 | [7] 1.01 | [8] 0.991 | [9] 0.992 | [10] 1 | [11] 1 | [12] 0.997 | [13] 1.01 | [14] 1.02 | [15] 0.979 | [16] 0.993

O=C(O)Cc1ccccc1I
inactive: [1] 1 | [17] 0.996 | [18] 0.99 | [19] 0.988 | [20] 1.02 | [6] 0.989 | [21] 1.06 | S. cerevisiae deletion strains, locus YHR087W, strain rtc3, stronger effect = lower value 0.994 | S. cerevisiae deletion strains, locus YJL187C, strain SWE1, stronger effect = lower value 0.952 | [22] 1 | [8] 0.985 | [23] 1.02 | [24] 1.03 | S. cerevisiae deletion strains, locus YLR058C, strain SHM2 (second series), stronger effect = lower value 1 | S. cerevisiae deletion strains, locus YLR085C, strain ARP6, stronger effect = lower value 1.05 | [25] 1.05 | S. cerevisiae deletion strains, locus YML094W, strain GIM5, stronger effect = lower value 1.01 | S. cerevisiae deletion strains, locus YMR219W, strain ESC1, stronger effect = lower value 1.01 | [26] 1.01 | [10] 0.975 | S. cerevisiae deletion strains, locus YNL298W, strain CLA4 (second series), stronger effect = lower value 1.07 | [27] 1 | S. cerevisiae deletion strains, locus YNR030W, strain Alg12, stronger effect = lower value 1.03 | [28] 1.11 | [15] 0.978 | [16] 1.02 | S. cerevisiae deletion strains, locus YPR135W, strain CTF4, stronger effect = lower value 1.05

N[C@@H](Cc1ccc(F)cc1)C(=O)O
inactive: [1] 1.01 | [2] 0.992 | [3] 0.995 | [4] 1.01 | [5] 0.99 | [10] 0.995 | [11] 0.978 | [12] 0.995 | [13] 0.967 | [27] 1 | [14] 0.988 | [15] 0.99

O=C(O)Cc1cc(I)c(Oc2cc(I)c(O)c(I)c2)c(I)c1
inactive: [1] 0.948 | S. cerevisiae deletion strains, locus YBR021W, strain FUR4, stronger effect = lower value 1.03 | [17] 0.936 | S. cerevisiae deletion strains, locus YCL029C, strain bik1, stronger effect = lower value 0.96 | S. cerevisiae deletion strains, locus YDL035C, strain GPR1, stronger effect = lower value 0.982 | S. cerevisiae deletion strains, locus YDL074C, strain BRE1, stronger effect = lower value 0.942 | [18] 0.955 | S. cerevisiae deletion strains, locus YDL134C, strain PPH21, stronger effect = lower value 0.968 | S. cerevisiae deletion strains, locus YDL185W, strain tfp1, stronger effect = lower value 0.931 | S. cerevisiae deletion strains, locus YDL192W, strain arf1, stronger effect = lower value 0.957 | S. cerevisiae deletion strains, locus YDR101C, strain arx1, stronger effect = lower value 0.979 | [19] 0.943 | S. cerevisiae deletion strains, locus YDR162C, strain NBP2, stronger effect = lower value 0.847 | S. cerevisiae deletion strains, locus YDR318W, strain mcm21, stronger effect = lower value 0.98 | S. cerevisiae deletion strains, locus YDR388W, stronger effect = lower value 0.955 | S. cerevisiae deletion strains, locus YDR502C, strain sam2, stronger effect = lower value 0.957 | [20] 0.964 | S. cerevisiae deletion strains, locus YER110C, stronger effect = lower value 0.973 | S. cerevisiae deletion strains, locus YER155C, strain BEM2, stronger effect = lower value 0.97 | S. cerevisiae deletion strains, locus YER167W, strain BCK2, stronger effect = lower value 0.97 | S. cerevisiae deletion strains, locus YGL078C, strain dbp3, stronger effect = lower value 0.94 | S. cerevisiae deletion strains, locus YGL086W, strain mad1, stronger effect = lower value 0.982 | S. cerevisiae deletion strains, locus YGL248W, strain PDE1, stronger effect = lower value 0.965 | [6] 0.958 | S. cerevisiae deletion strains, locus YGR135W, strain pre9, stronger effect = lower value 0.942 | [7] 0.973 | S. cerevisiae deletion strains, locus YGR252W, strain gcn5, stronger effect = lower value 1.06 | S. cerevisiae deletion strains, locus YHR079C, strain IRE1 (second series), stronger effect = lower value 0.973 | S. cerevisiae deletion strains, locus YHR094C, strain hxt1, stronger effect = lower value 0.956 | S. cerevisiae deletion strains, locus YHR129C, strain ARP1, stronger effect = lower value 0.976 | S. cerevisiae deletion strains, locus YHR200W, strain rpn10, stronger effect = lower value 0.959 | S. cerevisiae deletion strains, locus YIL066C, strain RNR3, stronger effect = lower value 0.97 | S. cerevisiae deletion strains, locus YIL073C, strain SPO22, stronger effect = lower value 1.02 | S. cerevisiae deletion strains, locus YIL125W, strain kgd1, stronger effect = lower value 0.944 | S. cerevisiae deletion strains, locus YIR030C, strain dcg1, stronger effect = lower value 0.939 | [30] 0.924 and 0.892 | S. cerevisiae deletion strains, locus YJL134W, strain LCB3, stronger effect = lower value 0.954 | S. cerevisiae deletion strains, locus YJL168C, strain set2, stronger effect = lower value 0.942 | S. cerevisiae deletion strains, locus YJL187C, strain SWE1 (second series), stronger effect = lower value 0.949 | [22] 1.06 | [31] 0.864 | [8] 1 | S. cerevisiae deletion strains, locus YKL009W, strain mrt4, stronger effect = lower value 0.945 | [23] 0.946 | S. cerevisiae deletion strains, locus YKR001C, strain vps1, stronger effect = lower value 0.931 | [24] 0.817 | S. cerevisiae deletion strains, locus YLR058C, strain SHM2, stronger effect = lower value 0.959 | S. cerevisiae deletion strains, locus YLR102C, strain apc9, stronger effect = lower value 0.935 | [25] 0.749 | S. cerevisiae deletion strains, locus YLR268W, strain sec22, stronger effect = lower value 0.963 | S. cerevisiae deletion strains, locus YLR330W, strain CHS5, stronger effect = lower value 0.967 | S. cerevisiae deletion strains, locus YLR342W, strain FKS1 (second series), stronger effect = lower value 1.02 | S. cerevisiae deletion strains, locus YLR371W, strain rom2, stronger effect = lower value 0.987 | S. cerevisiae deletion strains, locus YLR418C, strain cdc73, stronger effect = lower value 0.911 | S. cerevisiae deletion strains, locus YML016C, strain PPZ1, stronger effect = lower value 0.95 | S. cerevisiae deletion strains, locus YML032C, strain rad52, stronger effect = lower value 0.983 | S. cerevisiae deletion strains, locus YML124C, strain tub3, stronger effect = lower value 0.951 | S. cerevisiae deletion strains, locus YMR078C, strain ctf18, stronger effect = lower value 0.96 | S. cerevisiae deletion strains, locus YMR223W, strain ubp8, stronger effect = lower value 1.01 | [26] 0.944 | [9] 1.07 | S. cerevisiae deletion strains, locus YNL067W, strain RPL9B, stronger effect = lower value 0.969 | S. cerevisiae deletion strains, locus YNL128W, strain TEP1, stronger effect = lower value 0.952 | [10] 0.951 | [33] 0.829 | S. cerevisiae deletion strains, locus YNL233W, strain BNI4, stronger effect = lower value 0.968 | S. cerevisiae deletion strains, locus YNL250W, strain rad50, stronger effect = lower value 0.923 | S. cerevisiae deletion strains, locus YNL271C, strain bni1, stronger effect = lower value 0.942 | S. cerevisiae deletion strains, locus YNL298W, strain CLA4, stronger effect = lower value 0.952 | S. cerevisiae deletion strains, locus YNL307C, strain MCK1, stronger effect = lower value 0.982 | [27] 0.962 | S. cerevisiae deletion strains, locus YNR052C, strain pop2, stronger effect = lower value 0.973 | [28] 0.862 | S. cerevisiae deletion strains, locus YOL012C, strain htz1 0.639 | S. cerevisiae deletion strains, locus YOL147C, strain pex11, stronger effect = lower value 0.965 | S. cerevisiae deletion strains, locus YOR061W, strain CKA2, stronger effect = lower value 0.929 | S. cerevisiae deletion strains, locus YOR069W, strain VPS5, stronger effect = lower value 0.962 | S. cerevisiae deletion strains, locus YOR136W, strain idh2, stronger effect = lower value 0.997 | S. cerevisiae deletion strains, locus YOR144C, strain elg1, stronger effect = lower value 0.947 | S. cerevisiae deletion strains, locus YOR184W, strain ser1, stronger effect = lower value 1.03 | S. cerevisiae deletion strains, locus YOR316C, strain cot1, stronger effect = lower value 0.941 | [15] 0.922 | [16] 0.953 | S. cerevisiae deletion strains, locus YPR119W, strain clb2, stronger effect = lower value 0.95 | S. cerevisiae deletion strains, locus YPR141C, strain kar3, stronger effect = lower value 0.924 | S. cerevisiae deletion strains, locus YPR167C, strain met16, stronger effect = lower value 0.98 | S. cerevisiae deletion strains, strain wtn01, stronger effect = lower value 0.95 | S. cerevisiae strains, strain wild type, stronger effect = lower value 0.96
active: [29] 0.762 | S. cerevisiae deletion strains, locus YKL068W, stronger effect = lower value 0.917 | S. cerevisiae deletion strains, locus YKL085W, strain MDH1 (second series), stronger effect = lower value 0.924 | S. cerevisiae deletion strains, locus YKL085W, strain MDH1, stronger effect = lower value 0.924 | [32] 0.418 | [34] 0.67 | [35] 0.679 | S. cerevisiae deletion strains, locus YPR163C, strain tif3, stronger effect = lower value 0.719
0.989 (inactive) and 0.84 (active): [21]

O=S(=O)([O][Al])OC[C@H]1O[C@@](COS(=O)(=O)[O][Al])(O[C@H]2O[C@H](COS(=O)(=O)[O][Al])[C@@H](OS(=O)(=O)[O][Al])[C@H](OS(=O)(=O)[O][Al])[C@H]2OS(=O)(=O)[O][Al])[C@@H](OS(=O)(=O)[O][Al])[C@@H]1OS(=O)(=O)[O][Al]
inactive: [21] 0.977 | [29] 0.981 | [30] 0.986 | [31] 0.958 | [32] 0.984 | [33] 0.924 | [34] 0.98 | [35] 0.985
